Only some compounds are listed: those with a hit (about 1.6% of all), similar ones and a draw of the others.
Glioma ERSR ind = ER stress response induction in glioma | U87-MG GRP78 promoter luciferase reporter, 16 h | Potency, µM, for the others: at the highest dose activation, most hits filed as activators | hit rate 0.02% among 420,000; active means well fitted activation curve with a large enough effect; inconclusive means small, poorly fitted or top-dose-only effect; inactive means no such curve, though single readings can be large or run the other way; further: potency means the concentration at half of the fitted maximal effect; series mostly up to about 76 µM; % of control where 0% means no effect; nearly all actives have a fitted effect of over 35% in size
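Stably transfected U87-MG glioma cells carrying a GRP78-based luciferase sensor; 16 h compound incubation. Luminescence end-point read 10 min after Bright-Glo addition at room temperature.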
gsp ag = activates gsp, the McCune-Albright syndrome mutation; hit rate 0.13% among 340,000; Potency, µM (highest dose often 76.9 µM), without a hit: top-dose activation (cAMP increase), actives largely listed as activators; gsp mutant cells, cAMP HTRF, 30 min; AID 624287; active means well fitted activation curve with a large enough effect; inconclusive means small, poorly fitted or top-dose-only effect, or another doubt; inactive means no such curve, though single readings can be large or run the other way; cell line not stated here;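 further: phosphodiesterase inhibitor Ro 20-1724 added with compounds to block cAMP breakdown; potency means the concentration at half of the fitted maximal effect; nearly all actives have a fitted effect of over 60% in size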
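Cells stably selected in G418 were plated at 2000/well, grown 16-24 hr, then given compounds in DMSO with the PDE inhibitor […] (300 uM solution added) for 30 min at 37C; cAMP was read by HTRF.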
hERG WT inh = inhibitors of human wildtype KCNH2 potassium channel; U2OS, BacMam KCNH2, thallium flux FluxOr; stronger effect = lower value; activity change, % at 1.84 µM; AID 720551; hit rate 0.37% among 340,000;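 active means maximum activity change below -70%; inconclusive means maximum activity change between -70% and -50%; inactive means maximum activity change above -50%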; further: on the % scale 0 is the no-effect control and ±100 the full control effect
Target sequence (Q12809 whole entry, looked up): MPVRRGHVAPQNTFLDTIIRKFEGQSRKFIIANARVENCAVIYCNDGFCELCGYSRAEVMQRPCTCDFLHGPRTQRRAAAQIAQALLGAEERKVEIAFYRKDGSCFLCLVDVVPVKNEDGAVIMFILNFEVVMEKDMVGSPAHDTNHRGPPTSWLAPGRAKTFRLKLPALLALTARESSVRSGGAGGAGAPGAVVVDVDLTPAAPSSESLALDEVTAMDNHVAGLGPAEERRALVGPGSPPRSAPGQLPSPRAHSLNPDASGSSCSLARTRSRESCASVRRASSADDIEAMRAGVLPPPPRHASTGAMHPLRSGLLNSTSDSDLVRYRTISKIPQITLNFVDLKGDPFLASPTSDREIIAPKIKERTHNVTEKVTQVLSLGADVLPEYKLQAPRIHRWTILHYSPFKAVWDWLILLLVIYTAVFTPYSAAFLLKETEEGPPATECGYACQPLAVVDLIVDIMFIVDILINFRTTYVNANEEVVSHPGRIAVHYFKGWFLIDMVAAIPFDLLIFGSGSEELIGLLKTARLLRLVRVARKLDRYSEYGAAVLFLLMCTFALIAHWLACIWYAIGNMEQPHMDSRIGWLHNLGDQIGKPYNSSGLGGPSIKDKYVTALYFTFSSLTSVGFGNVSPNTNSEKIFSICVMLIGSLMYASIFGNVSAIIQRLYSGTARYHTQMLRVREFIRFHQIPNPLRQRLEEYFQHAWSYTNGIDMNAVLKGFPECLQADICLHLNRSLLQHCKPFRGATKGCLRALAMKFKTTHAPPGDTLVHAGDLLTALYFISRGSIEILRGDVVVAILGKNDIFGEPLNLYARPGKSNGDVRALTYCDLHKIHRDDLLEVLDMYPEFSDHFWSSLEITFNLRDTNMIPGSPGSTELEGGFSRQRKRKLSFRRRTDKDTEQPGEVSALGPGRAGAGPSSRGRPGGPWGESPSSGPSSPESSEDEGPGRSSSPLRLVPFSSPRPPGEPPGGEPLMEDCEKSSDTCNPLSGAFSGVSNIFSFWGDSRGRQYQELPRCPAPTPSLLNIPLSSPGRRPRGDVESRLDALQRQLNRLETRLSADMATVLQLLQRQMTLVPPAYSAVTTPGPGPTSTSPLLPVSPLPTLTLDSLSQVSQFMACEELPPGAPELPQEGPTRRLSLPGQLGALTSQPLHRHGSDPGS
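U2OS cells were transduced with wild-type KCNH2 virus (2.03 x 10^8 / mL) for 4 h at room temperature, then cultured overnight at 37 C. Thallium flux was read with FluxOr dye. Rate constants were normalized to DMSO controls.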
Akt phos inh = blocks phosphorylation of Akt; AID 651550; hit rate 0.32% among 360,000; Neuro2A IGF-stimulated pAkt S473 HTRF, 20 min; stronger effect = lower value; activity change, % for hits at 50 µM; in the data active means activity change below about -80%; inconclusive means mostly about -51% to -80%; further: on the % scale 0 is the no-effect control and ±100 the full control effect
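Single-point screen (50 µM final compound) in Neuro2A cells stimulated 20 min with 6 nM IGF at 37 deg C. After lysis, Ser473-phosphorylated Akt read by HTRF (ex 330 nm, em 615/665 nm) as the 665/615 ratio.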
KCNH2 3.1 inh = KCNH2 3.1 (human) potassium channel inhibition; U2OS KCNH2 3.1, thallium flux FluxOr; stronger effect = lower value; AID 720553; hit rate 0.95% among 340,000; activity change, % (tested at about 1.8 µM);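 active means maximum activity change below -70%; inconclusive means maximum activity change from -70% to -50%; inactive means maximum activity change above -50%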;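 further: thallium influx rate constant from kinetic fluorescence after stimulation buffer; on the % scale 0 is the no-effect control and ±100 the full control effect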
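FluxOr-based Tl+ influx in U2OS cells transduced with KCNH2 3.1 virus; rate constants normalized to DMSO controls.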
gsp antagonist = antagonizes gsp, the McCune-Albright syndrome mutation | gsp-mutant cells, cAMP HTRF, 30 min | Potency, µM (highest dose often 76.9 µM), for the others: top-dose activity change, negative = inhibition, most hits filed as inhibitors | hit rate 0.4% among 340,000 | AID 624288; calls by dose curve; cell line not stated here;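 further: intracellular cAMP measured with PDE inhibitor Ro 20-1724 present during compound exposure; potency means the concentration at half of the fitted maximal effect; on the % scale 0 is the no-effect control and ±100 the full control effect; nearly all actives have a fitted effect of over 65% in size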
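Cells, 2000/well, grown 16–24 h in DMEM 10% FBS with 0.5 mg/ml G418, then compounds plus […] (300 uM addition stock), 30 min at 37C. cAMP read by HTRF (cAMP-d2 and anti-cAMP antibody-K in lysis buffer) after 30 min RT.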
An asterisk follows results filed as active; i = inactive; ? = inconclusive; · = no result shown; [ ] = another dose, or the depositor's remark.

SMILES	Glioma ERSR ind	gsp ag	hERG WT inh	Akt phos inh	KCNH2 3.1 inh	gsp antagonist
COc1ccc(-c2ccnc3nc(N4CCOCC4)nn23)cc1	-3%	0%	-4	i	-108*	2%
Cc1cc(C)cc(NC(=O)CNC(c2ccccc2)c2ccccc2)c1	-4%	-1%[15.4 µM]	-70*	i	-7	-14%
Cc1ccc(C)c(CN2CCC3(CCC(CNC(=O)c4ccnn4C)O3)CC2)c1 (stereo not given)	-6%	·	·	·	·	·
CC(CCc1ccccc1)NC(=O)C(=O)NCCO (stereo not given)	-2%	-9%	8	i	-78*	5%
O=C(COc1ccccc1[N+](=O)[O-])N1CCN(S(=O)(=O)c2ccccc2)CC1	-2%	5%[15.4 µM]	6	i	0	-6%
COc1ccc(-c2[nH]c(-c3cccc(OC)c3)nc2SCC(=O)NCc2ccco2)cc1	-3%	2%	-11	i	-105*	?
CN(C)C(=O)c1ccc(NC(=O)CC2SC(N3CCCC3)=NC2=O)cc1 (stereo not given)	-5%	-8%[15.4 µM]	0	i	-4	8%
CCCCc1c(O)nc2sc3cc(OC)ccc3n2c1=O	-1%	-2%	-8	i	-9	-5%
CN1C(=O)C(CC(=O)N2CCN(C(c3ccccc3)c3ccccc3)CC2)N(C)C1=O (stereo not given)	3%	-47%	6	-115%*	-6	13%
CCCn1ncc(CN2CCC(C(=O)Nc3cccc(-c4cccc(F)c4)c3)CC2)c1C	-9%	-11%	?	i	-85*	7%
Cc1ccccc1C(=O)Nc1ccnn1C1CCN(Cc2ccccn2)CC1	-2%	16%	47	i	6	-1%
Cc1ncc2c(c1CNC(=O)c1cncs1)CCN(C(=O)c1csc(-c3cccs3)n1)C2	-2%	·	·	·	·	·
C(=C1NCCN1)c1cccc2ccccc12	-3%	·	·	·	·	·
COc1ccc(/C=N/NC(=O)c2ccc(C)cc2)cc1CN1CCN(c2ccc(F)cc2)CC1	-2%	-19%	-72*	i	-108*	4%
COc1ccc(OC)c(S(=O)(=O)Nc2ccccc2C)c1	0%	-31%	28	i	-1	4%
Cc1ccc2c(c1)CN(C(=O)CC(c1ccccc1)c1ccco1)CC(C)O2 (stereo not given)	-4%	·	·	·	·	·
Cc1ccc2nc3c(cc2c1)c(NC(=O)c1ccccn1)nn3CC(C)C	-2%	19%	1	·	-18	5%
CCCCn1c(/C=N/Nc2nc3ccccc3[nH]2)nc2ccccc21	1%	0%	-73*	i	-44	-28%
C=CCn1c(SCC(=O)Nc2ccc(S(N)(=O)=O)cc2)nnc1-c1cnccn1	-7%	11%	-143*	i	-12	7%
CCN(CC)C(=O)C1CCCN(C/C=C/c2ccccc2)C1 (stereo not given)	-3%	5%	11	-105%*	-11	8%
O=C(c1ccc2[nH]ccc2c1)N1CCOc2ccc(CN3CCN(c4ccccn4)CC3)cc2C1	-4%	·	·	·	·	·
Cc1ccc(CN(C)S(=O)(=O)c2c(C)noc2/C=C/N(C)C)cc1	-3%	-13%	-8	i	-15	-16%
O=C(CN1CCN(Cc2ccc(F)cc2)CC1)Nc1nc2ccccc2s1	0%	-18%	-16	i	-74*	4%
CC(=O)c1cc(C)ccc1OC(=O)CN1C(=O)c2ccccc2C1=O	-4%	-48%	-10	i	0	-4%
O=C(NNC(=O)c1ccccc1O)c1ccc(NS(=O)(=O)c2ccc(F)cc2)cc1	3%	-18%[15.4 µM]	-1	i	-3	0%
COc1ccc(/C=N/NC(=O)c2ccncc2)cc1CN1CCN(c2ccc(F)cc2)CC1	-7%	-7%[15.4 µM]	18	i	-90*	10%
CCCCCCC(=O)Nc1c2c(nc3ccccc13)N(C)CC2	-5%	2%	-101*	i	-95*	-6%
CCOC(=O)C1CCCN(Cc2c(C(=O)N3CCCCC3)nc3c(C)cccn23)C1 (stereo not given)	2%	-8%	6	i	3	-15%
Cn1ccnc1C1CCCCN1C(=O)CN1Cc2ccccc2OC(c2ccccc2F)C1 (stereo not given)	-2%	·	·	·	·	·
CSc1nnc(CNC(=O)/C=C/c2ccccc2Cl)n1-c1ccc(F)cc1	-1%	·	·	·	·	·

Compound activity deposited in PubChem BioAssay by National Center for Advancing Translational Sciences (NCATS).
